Experimental findings from PubChem BioAssay (NCI) are described below.

The panel holds about 83,000 compounds, 20% with a hit somewhere; the sample as a whole holds those more often.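 Each cell line was grown in a 96-well plate and treated with one concentration of compound for 48 hours. Values below 10 were considered active.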 Values without a mark were called inactive. Activity calls are given as the source filed them.

Among the test systems are EKVX NSCLC; SN12C renal; UO-31 renal; ACHN renal; CAKI-1 renal; A498 renal; CCRF-CEM leukemia; MOLT-4 leukemia; SR leukemia; RPMI-8226 leukemia; OVCAR-8 ovarian; OVCAR-5 ovarian; OVCAR-4 ovarian; SK-OV-3 ovarian; IGROV1 ovarian; OVCAR-3 ovarian; HS 578T breast; NCI/ADR-RES ovarian; T-47D breast.
Common to all, as to experiment: NCI-60 one-dose screen, 48 h (100 = growth as untreated, 0 = no growth, -100 = all killed)
What all share (details): 10 µM unless noted

As to `COc1ccc(-c2cc(C(=O)N=Nc3c(O)[nH]c4ccccc34)c3ccccc3n2)cc1OC`, the growth in the assay on EKVX NSCLC was 91.9%; in the assay with SN12C renal, 94.6%; in the assay with UO-31 renal, 85.2%; in the assay with ACHN renal, 102%; in the assay on CAKI-1 renal it was 94.9%; in the assay on A498 renal it was 82.1%. In addition, the growth with CCRF-CEM leukemia is 100%; with MOLT-4 leukemia it was 102%; with SR leukemia, 102%; in the assay on RPMI-8226 leukemia it was 99.4%; in the assay with OVCAR-8 ovarian, 98%; in the assay on OVCAR-5 ovarian, 91%. Besides, the growth in the assay with OVCAR-4 ovarian was 99.3%; in the assay on SK-OV-3 ovarian, 103%; in the assay on IGROV1 ovarian, 90.2%; in the assay with OVCAR-3 ovarian, 109%; in the assay on HS 578T breast, 97%; in the assay with NCI/ADR-RES ovarian, 92.1%. Further, the growth with T-47D breast was 87.3%.

For `OC1CCN(CCCOc2c3ccccc3nc3c2oc2ccc(Cl)cc23)CC1`, the growth with EKVX NSCLC was 14.8%; in the assay on SN12C renal, 18.8%; in the assay on UO-31 renal, 12.8%; in the assay with ACHN renal, 5.57% (active); in the assay on CAKI-1 renal, 12.8%; in the assay on A498 renal, -8.33% (active). For the same molecule, the growth in the assay with CCRF-CEM leukemia was 19.2%; in the assay on MOLT-4 leukemia, 9.39% (active); in the assay with SR leukemia it was 8.25% (active); in the assay on RPMI-8226 leukemia, -3.88% (active); with OVCAR-8 ovarian, 18.7%; with OVCAR-5 ovarian it was 21.2%. Besides, the growth was 19.1% in the assay on OVCAR-4 ovarian; 45.6% in the assay on SK-OV-3 ovarian; 1.4% (active) with IGROV1 ovarian; 27.7% in the assay on OVCAR-3 ovarian; 32% with HS 578T breast; 21.5% with NCI/ADR-RES ovarian. For the same molecule, in the assay with T-47D breast, the growth is 35.9%.

With `CCOC(=O)c1csc(NC(=O)CSc2nc3sc4c(c3c(=O)n2-c2ccc(Cl)cc2)CCCC4)n1`, the growth with EKVX NSCLC is 90.6%; in the assay with SN12C renal, 94.9%; in the assay on UO-31 renal, 77.2%; with ACHN renal, 102%; with CAKI-1 renal, 92%; with A498 renal, 88.1%. The growth was 100% in the assay with CCRF-CEM leukemia; 81.1% in the assay on MOLT-4 leukemia; 95.9% in the assay with SR leukemia; 92.5% in the assay on RPMI-8226 leukemia; 97.6% in the assay with OVCAR-8 ovarian; 97.9% in the assay on OVCAR-5 ovarian. In addition, the growth was 103% in the assay with OVCAR-4 ovarian; 135% with SK-OV-3 ovarian; 89.6% in the assay on IGROV1 ovarian; 138% in the assay with OVCAR-3 ovarian; 97.3% with HS 578T breast; 107% with NCI/ADR-RES ovarian. For the same molecule, the growth in the assay on T-47D breast was 87%.

With `Nc1cc(-c2c[nH]c3ccccc23)nc2cc(-c3c[nH]c4ccccc34)nn12`, the growth in the assay with EKVX NSCLC is 74.5%; in the assay on SN12C renal, 73%; in the assay with UO-31 renal, 44.2%; in the assay with ACHN renal, 51.6%; with CAKI-1 renal it was 59.4%; in the assay on A498 renal, 42.3%. Further, the growth is 45.4% in the assay with CCRF-CEM leukemia; 34% in the assay on MOLT-4 leukemia; 14% with SR leukemia; 64.3% in the assay on OVCAR-8 ovarian; 51% in the assay on OVCAR-5 ovarian; 65.1% in the assay on OVCAR-4 ovarian. The growth with SK-OV-3 ovarian was 139%; in the assay on IGROV1 ovarian, 57.2%; in the assay with OVCAR-3 ovarian, 92.4%; with HS 578T breast, 81.1%; with NCI/ADR-RES ovarian it was 59%; with T-47D breast, 68.7%.

With `Clc1ccc2oc3c(OCCCn4ccnc4)c4ccccc4nc3c2c1`, the growth was 71.9% in the assay on EKVX NSCLC; 56.3% in the assay on SN12C renal; 43.9% in the assay on UO-31 renal; 34.8% with ACHN renal; 38.5% with CAKI-1 renal; 8.47% (active) in the assay with A498 renal. Further, the growth with CCRF-CEM leukemia is 59.6%; with MOLT-4 leukemia, 24.7%; in the assay on SR leukemia, 32.5%; with RPMI-8226 leukemia, 67%; in the assay with OVCAR-8 ovarian it was 44.3%; in the assay with OVCAR-5 ovarian, 73.5%. The growth in the assay on OVCAR-4 ovarian is 74.5%; in the assay with SK-OV-3 ovarian, 112%; in the assay with IGROV1 ovarian it was 55%; in the assay on OVCAR-3 ovarian, 101%; in the assay on HS 578T breast, 87.8%; with NCI/ADR-RES ovarian, 56.4%. The growth in the assay on T-47D breast was 74.6%.

With `O=C(CSc1nc2sc3c(c2c(=O)n1-c1ccc(Cl)cc1)CCCC3)NNC(=O)Nc1cccc(C(F)(F)F)c1`, the growth in the assay with EKVX NSCLC was 31.5%; in the assay with SN12C renal, 14.6%; in the assay with UO-31 renal, 13.2%; in the assay with ACHN renal, 6.86% (active); in the assay on CAKI-1 renal, 13.7%; with A498 renal it was -5.48% (active). The growth with CCRF-CEM leukemia is 17.1%; in the assay on MOLT-4 leukemia, 8.64% (active); in the assay with SR leukemia it was 5.49% (active); in the assay on RPMI-8226 leukemia it was -7.39% (active); with OVCAR-8 ovarian it was 22.1%; in the assay with OVCAR-5 ovarian, 52.6%. Moreover, the growth is 22.5% with OVCAR-4 ovarian; 62.1% in the assay on SK-OV-3 ovarian; 24.4% with IGROV1 ovarian; 5.17% (active) with OVCAR-3 ovarian; 56.9% with HS 578T breast; 32.2% in the assay on NCI/ADR-RES ovarian. The growth in the assay with T-47D breast is 13.2%.

Regarding `COc1ccc([C@@H]2c3[nH]c4ccccc4c3CC3C(=O)N(C4CCN(Cc5c(F)cccc5F)CC4)CC(=O)N32)c(OC)c1` (some centres undefined), the growth in the assay with EKVX NSCLC is 51.9% [5.26 µM]; in the assay with SN12C renal, 67.5% [5.26 µM]; in the assay with UO-31 renal, 39.7% [5.26 µM]; in the assay on ACHN renal, 47.6% [5.26 µM]; in the assay on CAKI-1 renal, 40.4% [5.26 µM]; in the assay on A498 renal it was 29.4% [5.26 µM]. The growth is 58.1% [5.26 µM] in the assay on CCRF-CEM leukemia; 49% [5.26 µM] in the assay with MOLT-4 leukemia; 79.4% [5.26 µM] in the assay on SR leukemia; 41.3% [5.26 µM] in the assay on RPMI-8226 leukemia; 73.4% [5.26 µM] with OVCAR-8 ovarian; 76.7% [5.26 µM] in the assay with OVCAR-5 ovarian. The growth in the assay with OVCAR-4 ovarian was 69.4% [5.26 µM]; in the assay with IGROV1 ovarian, 39.8% [5.26 µM]; in the assay on OVCAR-3 ovarian, 64.1% [5.26 µM]; in the assay with HS 578T breast it was 45.1% [5.26 µM]; in the assay on T-47D breast, 47.1% [5.26 µM].

Turning to `Clc1ccc(-c2cn3cc(Cc4ccc(Cl)c(Cl)c4)sc3n2)cc1`, the growth with EKVX NSCLC was 69.8%; with SN12C renal it was 76.6%; in the assay on UO-31 renal it was 68.1%; with ACHN renal it was 47%; in the assay on CAKI-1 renal, 42.6%; in the assay with A498 renal it was 82.3%. In addition, the growth is 79.7% in the assay on CCRF-CEM leukemia; 61% with MOLT-4 leukemia; 94.5% with SR leukemia; 90.9% in the assay on RPMI-8226 leukemia; 75.5% in the assay on OVCAR-8 ovarian; 83.6% in the assay with OVCAR-5 ovarian. Also, the growth was 56.1% with OVCAR-4 ovarian; 106% in the assay on SK-OV-3 ovarian; 62.5% in the assay on IGROV1 ovarian; 97.5% in the assay with OVCAR-3 ovarian; 94.1% with HS 578T breast; 88.9% in the assay with NCI/ADR-RES ovarian. Also, in the assay with T-47D breast, the growth was 50.4%.
